HCMV antiviral: inhibitors of human cytomegalovirus; activity change, negative = inhibition, % at 57.5 µM; HFF cells, HCMV-luciferase reporter, 72 h; hits give low values; 410,000 tested, 4.5% active; in the data active = activity change below about -60%; inconclusive = no clear call, values can overlap the other calls; inactive = above about -39%; also: % is scaled to controls: 0 for no effect and ±100 for the full control effect
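Human foreskin fibroblasts infected with luciferase-reporter HCMV at MOI 1 PFU/cell, compounds at two doses. Luciferase measured 72 h post infection; normalized to buffer-only basal and Salinomycin (10uM) controls.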
CHX counter: counter-screen hit for Shiga toxin inhibitors, cycloheximide | cell reporter, cycloheximide protein synthesis inhibition counterscreen | max response, % | 300,000 tested, 12% active | AID 2314; in the data active = max response mostly above about 13%, no sharp cut-off; inactive = mostly below about 14%; also: read at 38.3 µM for the half of the compounds with a filed dose; 0% is about no effect
Shiga toxin inh: inhibitors of Shiga toxin in Vero cells; Vero cells, Shiga toxin protein synthesis inhibition reporter; inhibition, % at 38.7 µM; 290,000 tested, 9.2% active; in the data active = inhibition mostly above about 28%, no sharp cut-off; inactive = mostly below about 43%; also: 0% is about no effect
Pf growth 48h: P. falciparum growth inhibition at 48 hours (one generation); P. falciparum luciferase growth in erythrocytes, 48 h; 310,000 tested, 5.9% active; Potency, µM (titrated, usually from 28.7 µM), inactives show at the top dose activity change, negative = inhibition, actives largely listed as inhibitors; AID 504832; also: potency is read from the fitted curve at half-maximal effect; % is scaled to controls: 0 for no effect and ±100 for the full control effect
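Here the parasites carry a stable luciferase gene and grow inside erythrocytes in Albumax-based RPMI medium with compound for one erythrocytic cycle. Activity is scored as loss of luminescent signal.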
Pf growth 96h: P. falciparum growth inhibition at 96 hour, primary screen for plastid delayed-death inhibitors | P. falciparum luciferase reporter growth, 96 h | 320,000 tested, 6.9% active | AID 504834 | Potency, µM (titrated, usually from 28.7 µM), for inactives: top-dose activity change, negative = inhibition, usual class: inhibitors; also: potency is read from the fitted curve at half-maximal effect; % is scaled to controls: 0 for no effect and ±100 for the full control effect
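P. falciparum expressing integrated firefly luciferase, in erythrocytes at 2% hematocrit, 0.05% parasitemia, incubated with compounds 96 h at 37 C, 5% CO2. Growth inhibition read as loss of luminescence; two-generation exposure targets delayed-death apicoplast inhibitors.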
* = called active by the depositor; ? = inconclusive; . = not tested or not shown; [ ] = dose if it differs, or a comment. Compounds with a hit are over-represented: about 20% of the library has one in this group of screens. Unless noted, calls follow the shape of the dose curve; as a rule, active = well fitted inhibition curve with a large enough effect; inconclusive = small, poorly fitted or top-dose-only effect, or another doubt; inactive = no such curve, though single readings can be large or run the other way.

SMILES | HCMV antiviral | CHX counter | Shiga toxin inh | Pf growth 48h | Pf growth 96h
Cc1oc(-c2ccccc2)nc1CNC(=O)Nc1ccccc1 | -18 | . | . | . | .
CN(Cc1nc(-c2cccc(Cl)c2)no1)C1CCOCC1 | 2 | 35* | 84* | 200% | 0%
CC(C)c1nc(N2CCN(C(=O)c3ccccc3)CC2)c(C#N)c2c1COC(C)(C)C2 | -5 | -4 | -7 | 10µM* | 231%
O=C(CSc1ncnc2sc(-c3ccccc3)cc12)NC1CCS(=O)(=O)C1 (configuration not stated) | -40 | 2 | -3 | -25% | ?
Cc1cc(/C=N/NC(N)=S)c(C)n1-c1cccc(Cl)c1 | -65* | -4 | -8 | -26% | 51%[5.75 µM]
CCOc1cc(/C=N\Nc2ncc(F)c(N3CCOCC3)n2)ccc1Oc1nc(Cl)ncc1F | -73* | 42* | 100* | 1.7µM* | 1.9µM*
Cc1cccc(-n2c(C)cc(/C=N\NC(=O)c3ccco3)c2C)c1 | -35 | 35* | 96* | 8.3µM* | 13%
CCOC(=O)N1CCN(C(=O)C2CCN(C(=O)c3ccc(C(C)(C)C)cc3)CC2)CC1 | -15 | 2 | -11 | 9.3µM* | -17%
C[n+]1c(/C=C/c2ccc3c(c2)OCO3)ccc2ccccc21 | -66* | 51* | 95* | 429% | -18%
CCCNC(=O)C1(C)CCN(C(=O)c2ccc3c(c2)CCO3)C1 (configuration not stated) | -17 | . | . | . | .
Cc1cccc(N(Cc2cc(=O)[nH]c3ccccc23)C(=O)CCl)c1 | -96* | -3 | -3 | ? | ?
C[N+](C)(C)CCCCCC[N+](C)(C)C | -1 | . | . | 5% | -13%
O=C(NC1CCCCC1)N1CCN(c2ccc([N+](=O)[O-])cc2)CC1 | -14 | 1 | 2 | -14% | ?
Cc1nc(C(F)(F)F)ccc1C(=O)N1CCC1(C)C(=O)NS(=O)(=O)c1cccc(Cl)c1 (configuration not stated) | -91* | . | . | . | .
Cn1c(SCC(=O)c2ccc(F)cc2)nnc1-c1cccnc1 | 13 | 10 | 25 | -4%[5.75 µM] | ?
COc1ccc(NC(=O)Cn2c(=O)n(CCCC(=O)NCc3ccccc3Cl)c(=O)c3ccccc32)c(OC)c1 | 16 | . | . | . | .
CCC(=O)Nc1ccc2c(c1)OC[C@@H](C)N(C(=O)c1ccccn1)C[C@@H](C)[C@@H](OC)CN(C)C2=O | -13 | . | . | . | .
Cc1ccc(C=Nc2ccccc2C(N)=O)o1 | 3 | 61* | 61* | 155% | 202%
CCC(CC)C(=O)Nc1nnc(S(=O)(=O)N2CCCc3ccccc32)s1 | -34 | -1 | -3 | -10% | 15µM*
O=C(Nc1nnc(SCc2ccccc2)s1)c1cccs1 | 45 | 11 | 22 | 60% | 2%
N/C(=N\OC(=O)c1cc(Br)ccc1Cl)c1cccnc1 | 47 | 9 | 23 | ? | ?
COc1cccc(/C=C2\Sc3ccc(C(=O)NCc4cccnc4)cc3N(C)C2=O)c1 | 0 | 5 | -11 | ? | 19%
O=C1NC[C@@H](Cc2ccc(O)cc2)N(CCc2cc(C(F)(F)F)cc(C(F)(F)F)c2)C1=O | 24 | . | . | . | .
CC1(C(=O)NC2CCCCC2)Cc2ccccc2C(=O)N1Cc1ccc(Cl)cc1 (configuration not stated) | -26 | . | . | . | .
Cc1ccc(NC(=O)c2ccc(NCc3ccc(F)cc3)nc2)cc1 | -105* | -3 | -3 | 19% | ?
SMILES | HCMV antiviral | CHX counter | Shiga toxin inh | Pf growth 48h | Pf growth 96h
CC(OCC(O)CN(C)Cc1nc2ccccc2c(=O)[nH]1)c1ccc(Cl)cc1 (configuration not stated) | -16 | -3 | -13 | ? | ?
COc1nnnc2c1sc1nc(N3CCOCC3)c3c(c12)CC(C)(C)OC3 | . | 0 | -15 | 10% | 23%
CC1CC(C)CN(CCOc2ccc(Br)cc2)C1 (configuration not stated) | -7 | -2 | 11 | ? | 3%
CCOc1ccc(NC(=O)c2sc3nc4n(c(=O)c3c2C)CCCC4)cc1 | 0 | . | . | . | .
CCCc1c(C(=O)N/N=C(\C)c2ccc(O)cc2)nnn1-c1nonc1N | ? | 17 | -3 | 3% | 62%
COc1ccc(N2CSC3=C(C#N)C(c4cc(OC)ccc4OC)CC(=O)N3C2)c(OC)c1 (configuration not stated) | . | 2 | -6 | . | 13µM*
C[C@H](NC(=O)[C@@H]1CCCN1C(=O)OC(C)(C)C)c1ccccc1 | -6 | . | . | . | .
Cc1cccc(CSc2ncc(CO)n2C)c1 | -11 | 20* | 17 | 31% | 21%
O=c1[nH]c2ccccc2n1C1CCN(C(c2cc3ccccc3o2)c2nnnn2Cc2ccccc2)CC1 (configuration not stated) | -101* | . | . | . | .
CCOC(=O)C1CCCN(C(=O)CCC(=O)Nc2ccc3nc(N4CCOCC4)cc(C)c3c2)C1 (configuration not stated) | 99 | 24* | 21 | 10% | -14%
Cc1ccccc1-c1nc2sc(C)c(C)c2c(=O)o1 | 51 | 17* | . | 17% | ?
COc1ccc(C(O)c2nc(-c3cccc(NC(C)=O)c3)cs2)cc1 (configuration not stated) | 37 | . | . | . | .
Cc1ccccc1CN1CCN(CCCc2ccccc2)C(CCO)C1 (configuration not stated) | 14 | -2 | -8 | ? | 4%
CCn1cc(C2Nc3ccccc3C(=O)N2O)c(C)n1 (configuration not stated) | 31 | 12* | 44* | 47% | -13%
Nc1ncccc1OCc1ccc(Br)cc1 | -2 | 71* | 77* | 149% | 198%
O=C(c1cnn2c(C(F)(F)F)cc(-c3ccccc3)nc12)N1CCC2(CC1)OCCO2 | -16 | -5 | -13 | . | 15µM*
CC[C@@H]1CC=C[C@H]2[C@H]1C(=O)N(Cc1ccccc1)[C@H]2c1ccc2ccccc2c1 | . | 6 | 14 | 13µM* | ?
CC(C)(C)c1ccc(C2NC(=O)c3n[nH]c(-c4cccs4)c32)cc1 (configuration not stated) | -91* | . | . | . | .
O=[N+]([O-])c1ccc(S(=O)(=O)NN=Cc2ccc(Cl)c(Cl)c2)cc1 | 40 | . | . | . | .
CCN(CC(=O)N1CCOCC1)S(=O)(=O)c1cc(Cl)ccc1Cl | -7 | -3 | -8 | -12% | -5%
O=C(Nc1ccc(N2CCOCC2)c(Cl)c1)C1CCCCC1 | 27 | 52* | 129 | 9% | 19%
CN(C)/N=C/c1ccc(P(c2ccc(/C=N/N(C)C)o2)c2ccc(/C=N/N(C)C)o2)o1 | -62* | 1 | 4 | -16% | -24%
Nc1nnc(-c2cn(-c3ccccc3)nc2-c2ccccc2)o1 | -23 | 11 | 16 | ? | -16%
COc1ccccc1N(C)S(=O)(=O)c1ccc(C(=O)Nc2ccc(C(N)=O)cc2)cc1 | -5 | . | . | . | .

Assay outcomes (PubChem BioAssay)
